From PubChem BioAssay (EPA / NIEHS)
Inconclusive results are not listed. Where a structure was tested more than once in an assay, its records may differ in their call. Calls of active or inactive are those of the source. The calls were made as follows, unless noted: active = hit-call score of the fitted dose curve at least 0.9, where 1 is the maximum; inactive = score below 0.9.

Tests used:
[1] = molecular target: Nuclear respiratory factor 1 (Homo sapiens) (UniProt Q16656); test: ATG_NRF1_CIS: Attagene CIS-FACTORIAL HepG2 Assay for human Nuclear Respiratory Factor 1 (NRF1) Orphan Gene (AID 2282987); conditions: HepG2 NRF1 cis-element reporter, Attagene multiplex; actives raise or lower the signal
Procedure, shortened: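 Cells (HepG2, transient MRTU transfection) are exposed to compound for 24 h, then RNA isolated and reporter mRNA amplified and fluorescently labelled. Fragments are separated by capillary electrophoresis; signal change is fitted bidirectionally relative to DMSO.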

[2] = ATG_NFI_CIS: Attagene CIS-FACTORIAL HepG2 Assay for human Nuclear Factor I (NFI) (AID 2282989); conditions: HepG2 cis-regulatory reporter, NFI response element transcription; actives raise or lower the signal
Procedure, shortened: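 Reporter transcription driven by endogenous transcription factors in HepG2 cells; 24 h treatment. Quantitation by labelled RT-PCR fragments on capillary electrophoresis, gain- or loss-of-signal relative to DMSO.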

[3] = molecular target: Myc proto-oncogene protein (Homo sapiens) (UniProt P01106); test: ATG_Myc_CIS: Attagene CIS-FACTORIAL HepG2 Assay for human Myelocytomatosis (Myc) Proto-Oncogene Transcription Factor (AID 2282990); conditions: HepG2, Attagene cis-reporter transcription factor activity; actives raise or lower the signal
Procedure, shortened: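 Read-out: fluorescent reporter mRNA fragments resolved by capillary electrophoresis after RT-PCR. Human HepG2 liver cells carried transfected cis-element reporter units and were dosed for 24 h. Gain or loss of signal fitted relative to DMSO baseline.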

[4] = ATG_NF_kB_CIS: Attagene CIS-FACTORIAL HepG2 Assay for human Nuclear Factor Kappa B (NF-kB) (AID 2282991); conditions: HepG2 Attagene cis-factorial NF-kB reporter mRNA; actives raise or lower the signal
Procedure, shortened: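 Measures mRNA induction of an NF-kB-responsive cis-element reporter in HepG2 cells transfected with multiple reporter units, sampled 24 h post-dosing; quantified by fluorescence after RT-PCR and capillary electrophoresis, fitted for activation or inhibition against DMSO.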

[5] = ATG_NRF2_ARE_CIS: Attagene CIS-FACTORIAL HepG2 Assay for human Nuclear Factor Erythroid 2 Related Factor 2 (NFR2) response to Antioxidant Response Elements (ARE) (AID 2282992); conditions: HepG2 Attagene ARE/NRF2 reporter, transcription factor activity; actives raise or lower the signal;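 as to AC50: reporter mRNA level measured by RT-PCR and capillary electrophoresis fluorescence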
Procedure, shortened: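 Fluorescence intensity of reporter-specific cDNA fragments, separated by capillary electrophoresis, reflects mRNA induction in transfected HepG2 cells at 24 h. Activity is fitted bidirectionally, DMSO serving as baseline.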

[6] = ATG_Oct_MLP_CIS: Attagene CIS-FACTORIAL HepG2 Assay for human Octamer-Binding Transcription Factor (Oct) (AID 2282993); conditions: HepG2 Attagene cis-factorial Oct reporter, mRNA; actives raise or lower the signal
Procedure, shortened: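 Transfected HepG2 cells, 24 h treatment. Reporter mRNA quantified by RT-PCR–capillary electrophoresis; bidirectional fitting against DMSO.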

[7] = molecular target: Cellular tumor antigen p53 (Homo sapiens) (UniProt P04637); test: ATG_p53_CIS: Attagene CIS-FACTORIAL HepG2 Assay for human p53 Transcription Factor (AID 2282994); conditions: HepG2 p53 cis-element reporter, Attagene mRNA; actives raise or lower the signal
Procedure, shortened: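 Transiently transfected HepG2 (multiple cis reporter transcription units); exposure 24 h; reporter RNA via RT-PCR, 6-FAM extension, 2 h HpaI digest at 37 C, CE detection; DMSO baseline.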

[8] = molecular target: Retinoic acid receptor alpha (Homo sapiens) (UniProt P10276); test: ATG_RARa_TRANS: Attagene TRANS-FACTORIAL HepG2 Assay for human Retinoic Acid Receptor alpha (RARa) (AID 2283005; active = hit-call score of the fitted dose curve at least 0.9, where 1 is the maximum)
Procedure, shortened: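 HepG2 transiently transfected with multiplex GAL4-UAS reporter units including a human RARa–GAL4 chimera; 24 h compound exposure. Reporter mRNA quantified by RT-PCR, 6-FAM labeling and capillary electrophoresis; gain of signal versus DMSO.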

[9] = molecular target: Peroxisome proliferator-activated receptor gamma (Homo sapiens) (UniProt P37231); test: ATG_PPARg_TRANS: Attagene TRANS-FACTORIAL HepG2 Assay for human Peroxisome Proliferator-activated Receptor-gamma (PPARg) (AID 2283007; active = hit-call score of the fitted dose curve at least 0.9, where 1 is the maximum)
Procedure, shortened: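 Gain-of-signal endpoint relative to DMSO, derived from reporter mRNA levels quantified by RT-PCR and capillary electrophoresis. Cells were HepG2 transiently expressing a chimeric NR-Gal4 construct with GAL4-UAS reporters, exposed to chemicals for 24 h.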

[10] = molecular target: human Retinoic Acid Receptor gamma (RARg), RARG (gene 5916) (UniProt P13631); test: ATG_RARg_TRANS: Attagene TRANS-FACTORIAL HepG2 Assay for human Retinoic Acid Receptor gamma (RARg) (AID 2283009; active = hit-call score of the fitted dose curve at least 0.9, where 1 is the maximum)
Procedure, shortened: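 TRANS format measured activity of exogenous NR-GAL4 fusion (RARg) in transfected HepG2 liver cells after 24 h dosing. Induced reporter RNA was detected by RT-PCR/capillary electrophoresis fluorescence, analysed in the positive direction against DMSO.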

[11] = molecular target: Nuclear receptor subfamily 1 group I member 2 (Homo sapiens) (UniProt O75469); test: ATG_PXR_TRANS: Attagene TRANS-FACTORIAL HepG2 Assay for human Pregnane X Receptor (PXR) (AID 2283008; active = hit-call score of the fitted dose curve at least 0.9, where 1 is the maximum)
Procedure, shortened: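 Transient HepG2 transfectants carrying multiplexed reporter transcription units; PXR activity read through a Gal4 chimera. 24 h exposure. RT-PCR/CE fluorescence; upward curve fit referenced to DMSO.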

[12] = molecular target: human Peroxisome Proliferator-activated Receptor alpha (PPARa), PPARA (gene 5465) (UniProt Q07869); test: ATG_PPARa_TRANS: Attagene TRANS-FACTORIAL HepG2 Assay for human Peroxisome Proliferator-activated Receptor alpha (PPARa) (AID 2283001; active = hit-call score of the fitted dose curve at least 0.9, where 1 is the maximum;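 as to AC50: potency for gain of reporter signal over DMSO so agonist or activator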)
Procedure, shortened: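 HepG2, transient MRTU transfection, 24 h treatment. RT-PCR → FAM labelling → capillary electrophoresis. Fit vs DMSO, positive direction.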

[13] = molecular target: human Peroxisome Proliferator-activated Receptor delta (PPARd), PPARD (gene 5467) (UniProt Q03181); test: ATG_PPARd_TRANS: Attagene TRANS-FACTORIAL HepG2 Assay for human Peroxisome Proliferator-activated Receptor delta (PPARd) (AID 2283002; active = hit-call score of the fitted dose curve at least 0.9, where 1 is the maximum)
Procedure, shortened: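 Read-out: reporter mRNA induction, quantified by fluorescent RT-PCR products resolved by capillary electrophoresis. Human HepG2 liver cells carried transiently transfected Gal4-UAS reporter constructs with chimeric NR-Gal4 fusions. Cells were dosed for 24 h; DMSO served as baseline.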

[14] = molecular target: human Retinoic Acid Receptor beta (RARb), RARB (gene 5915) (UniProt P10826); test: ATG_RARb_TRANS: Attagene TRANS-FACTORIAL HepG2 Assay for human Retinoic Acid Receptor beta (AID 2283004; active = hit-call score of the fitted dose curve at least 0.9, where 1 is the maximum)
Procedure, shortened: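 HepG2, transient MRTU transfection, NR–Gal4 chimera, 24 h treatment; RT-PCR plus CE fluorescence detection of reporter mRNA; gain of signal vs DMSO.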

[15] = BSK_3C_TissueFactor: BioMAP Diversity Plus: 3C Assay for Tissue Factor Biomarker Activity (AID 2282997); conditions: BioMAP 3C HUVEC, tissue factor biomarker readout; actives raise or lower the signal
Procedure, shortened: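 Cells used were primary human umbilical vein endothelial cells. They were dosed with chemical, and after 24 h Tissue Factor was quantified by ELISA. Curves were fitted bidirectionally with DMSO as baseline.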

[16] = BSK_3C_uPAR: BioMAP Diversity Plus: 3C Assay for Urokinase-type plasminogen activator receptor (uPAR) Biomarker Activity (AID 2282998); conditions: BioMAP 3C HUVEC, uPAR biomarker ELISA; actives raise or lower the signal
Procedure, shortened: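 Readout: ELISA for surface uPAR. System: human umbilical vein endothelial primary cells, 24 h after chemical exposure. Analysis: bidirectional fit, DMSO baseline.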

[17] = BSK_3C_VCAM1: BioMAP Diversity Plus: 3C Assay for Vascular cell adhesion molecule 1 (VCAM1) Biomarker Activity (AID 2282999); conditions: BioMAP 3C HUVEC, VCAM1 ELISA, cytokine-stimulated; actives raise or lower the signal
Procedure, shortened: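 HUVEC primary cells, 24 h compound exposure; VCAM-1 by ELISA; gain/loss of signal fitted bidirectionally vs DMSO baseline.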

[18] = BSK_4H_Eotaxin3: BioMAP Diversity Plus: 4H Assay for Eotaxin 3 Biomarker Activity (AID 2283000); conditions: primary human endothelial cells (HUVEC); actives raise or lower the signal
Procedure, shortened: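 Endothelial primary cells (human umbilical vein) exposed to compound for 24 h. ELISA detection of Eotaxin-3.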

[19] = BSK_3C_Proliferation: Cell Proliferation Assessment in the BioMAP Diversity Plus: 3C Assay (AID 2283006); conditions: primary human endothelial cells (HUVEC);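 as to AC50: potency may reflect either rise or fall in cell number versus DMSO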
Procedure, shortened: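 Cells (human umbilical vein endothelial, sub-confluent) receive test chemical; after 48 h they are fixed in 10% trichloroacetic acid, stained with 0.1% SRB and read at 560 nm. Activity is referenced to DMSO, fitting increases and decreases.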

[20] = read-out: Intercellular Adhesion Molecule 1 (ICAM1), ICAM1 (gene 3383); test: BSK_3C_ICAM1: BioMAP Diversity Plus: 3C Assay for Intercellular Adhesion Molecule 1 (ICAM1) Biomarker Activity (AID 2283003); conditions: primary human endothelial cells (HUVEC); actives raise or lower the signal
Procedure, shortened: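 Chemicals are dosed onto primary human umbilical vein endothelium (3C system). After 24 h, ICAM-1 is measured by ELISA, and responses are fitted bidirectionally relative to DMSO.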

Measured: AC50

Sequence of Nuclear respiratory factor 1 (Homo sapiens) (Q16656 whole entry, looked up, the tested form may be a part): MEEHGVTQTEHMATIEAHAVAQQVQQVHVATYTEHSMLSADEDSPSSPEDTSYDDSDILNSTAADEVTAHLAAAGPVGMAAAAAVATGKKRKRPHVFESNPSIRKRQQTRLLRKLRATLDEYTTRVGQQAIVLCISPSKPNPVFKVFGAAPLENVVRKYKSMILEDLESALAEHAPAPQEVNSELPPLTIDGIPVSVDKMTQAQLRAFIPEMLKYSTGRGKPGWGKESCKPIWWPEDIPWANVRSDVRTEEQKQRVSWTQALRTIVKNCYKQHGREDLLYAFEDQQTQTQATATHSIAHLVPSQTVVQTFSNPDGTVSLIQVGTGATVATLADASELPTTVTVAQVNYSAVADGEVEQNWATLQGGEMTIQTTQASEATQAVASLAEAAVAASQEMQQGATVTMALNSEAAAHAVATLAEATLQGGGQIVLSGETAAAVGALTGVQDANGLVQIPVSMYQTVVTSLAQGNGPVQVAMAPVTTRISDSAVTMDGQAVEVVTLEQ
Sequence of Nuclear receptor subfamily 1 group I member 2 (Homo sapiens) (O75469 whole entry, looked up, the tested form may be a part): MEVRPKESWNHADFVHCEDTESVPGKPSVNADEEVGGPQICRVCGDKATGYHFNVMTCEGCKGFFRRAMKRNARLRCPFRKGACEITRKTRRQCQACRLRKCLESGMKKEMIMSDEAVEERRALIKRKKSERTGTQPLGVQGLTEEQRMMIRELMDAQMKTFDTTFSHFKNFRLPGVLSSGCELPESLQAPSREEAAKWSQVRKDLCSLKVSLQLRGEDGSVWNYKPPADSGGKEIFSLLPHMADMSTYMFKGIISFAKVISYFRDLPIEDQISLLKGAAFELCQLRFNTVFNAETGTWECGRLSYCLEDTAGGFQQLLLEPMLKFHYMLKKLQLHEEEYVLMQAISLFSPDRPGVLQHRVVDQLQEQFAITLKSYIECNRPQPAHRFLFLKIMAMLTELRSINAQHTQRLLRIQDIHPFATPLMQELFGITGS
Sequence of Retinoic acid receptor alpha (Homo sapiens) (P10276 whole entry, looked up, the tested form may be a part): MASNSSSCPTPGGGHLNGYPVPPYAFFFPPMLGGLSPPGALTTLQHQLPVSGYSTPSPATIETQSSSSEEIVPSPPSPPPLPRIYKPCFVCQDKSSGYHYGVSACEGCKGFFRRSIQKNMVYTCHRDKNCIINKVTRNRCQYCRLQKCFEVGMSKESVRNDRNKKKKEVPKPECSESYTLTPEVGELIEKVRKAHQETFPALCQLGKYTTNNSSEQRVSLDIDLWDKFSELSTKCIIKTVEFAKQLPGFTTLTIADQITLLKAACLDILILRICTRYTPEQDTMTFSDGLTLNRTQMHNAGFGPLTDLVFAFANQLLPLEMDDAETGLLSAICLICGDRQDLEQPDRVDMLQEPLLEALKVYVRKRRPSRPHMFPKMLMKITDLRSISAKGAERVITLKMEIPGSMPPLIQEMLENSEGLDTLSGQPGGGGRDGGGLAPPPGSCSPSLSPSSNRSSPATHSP
Sequence of human Retinoic Acid Receptor gamma (RARg), RARG (gene 5916) (P13631 whole entry, looked up, the tested form may be a part): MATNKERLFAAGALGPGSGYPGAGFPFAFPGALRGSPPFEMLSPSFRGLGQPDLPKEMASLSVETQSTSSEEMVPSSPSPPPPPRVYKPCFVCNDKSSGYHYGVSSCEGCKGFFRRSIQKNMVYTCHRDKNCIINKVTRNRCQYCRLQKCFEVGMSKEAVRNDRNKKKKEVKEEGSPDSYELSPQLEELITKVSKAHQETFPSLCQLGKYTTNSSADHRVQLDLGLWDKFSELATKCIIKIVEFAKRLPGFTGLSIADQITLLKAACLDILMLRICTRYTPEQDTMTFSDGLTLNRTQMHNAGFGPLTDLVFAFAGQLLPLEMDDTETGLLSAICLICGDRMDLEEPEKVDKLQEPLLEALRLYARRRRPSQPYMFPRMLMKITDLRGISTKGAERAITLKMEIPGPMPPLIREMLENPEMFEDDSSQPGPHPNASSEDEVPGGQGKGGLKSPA
Sequence of Myc proto-oncogene protein (Homo sapiens) (P01106 whole entry, looked up, the tested form may be a part): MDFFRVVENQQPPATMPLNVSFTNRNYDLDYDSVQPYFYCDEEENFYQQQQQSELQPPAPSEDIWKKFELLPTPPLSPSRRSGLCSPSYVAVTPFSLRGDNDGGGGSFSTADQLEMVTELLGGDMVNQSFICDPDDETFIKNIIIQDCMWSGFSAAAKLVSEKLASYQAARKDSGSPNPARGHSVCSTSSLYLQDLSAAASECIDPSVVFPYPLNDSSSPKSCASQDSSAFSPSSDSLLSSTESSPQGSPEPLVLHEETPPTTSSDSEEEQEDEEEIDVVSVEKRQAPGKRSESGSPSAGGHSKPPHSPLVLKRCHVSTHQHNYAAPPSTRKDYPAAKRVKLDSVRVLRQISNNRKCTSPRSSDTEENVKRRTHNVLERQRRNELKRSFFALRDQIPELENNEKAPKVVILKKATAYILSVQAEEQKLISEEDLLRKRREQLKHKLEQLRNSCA
Sequence of human Peroxisome Proliferator-activated Receptor delta (PPARd), PPARD (gene 5467) (Q03181 whole entry, looked up, the tested form may be a part): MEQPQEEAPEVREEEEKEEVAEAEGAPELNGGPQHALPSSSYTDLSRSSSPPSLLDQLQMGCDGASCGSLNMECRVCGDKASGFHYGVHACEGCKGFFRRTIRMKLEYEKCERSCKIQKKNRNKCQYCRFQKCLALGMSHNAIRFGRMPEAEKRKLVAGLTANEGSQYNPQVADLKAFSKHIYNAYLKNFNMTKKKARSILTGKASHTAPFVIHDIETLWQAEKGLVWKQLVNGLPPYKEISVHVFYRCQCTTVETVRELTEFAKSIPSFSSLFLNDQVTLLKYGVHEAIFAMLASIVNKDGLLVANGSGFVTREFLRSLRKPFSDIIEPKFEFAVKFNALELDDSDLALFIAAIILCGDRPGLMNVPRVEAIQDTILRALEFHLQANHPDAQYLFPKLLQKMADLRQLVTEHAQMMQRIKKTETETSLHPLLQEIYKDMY
Sequence of human Peroxisome Proliferator-activated Receptor alpha (PPARa), PPARA (gene 5465) (Q07869 whole entry, looked up): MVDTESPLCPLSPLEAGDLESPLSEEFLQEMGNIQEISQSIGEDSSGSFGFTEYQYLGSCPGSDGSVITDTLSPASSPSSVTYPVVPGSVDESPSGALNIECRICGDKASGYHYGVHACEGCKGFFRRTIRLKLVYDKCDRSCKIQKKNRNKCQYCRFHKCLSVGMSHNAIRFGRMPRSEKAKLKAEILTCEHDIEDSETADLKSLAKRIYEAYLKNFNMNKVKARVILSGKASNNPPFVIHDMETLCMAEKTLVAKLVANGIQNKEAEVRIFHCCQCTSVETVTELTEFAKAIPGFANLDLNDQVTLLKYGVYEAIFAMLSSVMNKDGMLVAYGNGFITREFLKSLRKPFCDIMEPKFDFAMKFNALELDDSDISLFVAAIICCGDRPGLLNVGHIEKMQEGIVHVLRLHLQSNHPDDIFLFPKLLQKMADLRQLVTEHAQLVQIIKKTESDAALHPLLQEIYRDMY
Sequence of Cellular tumor antigen p53 (Homo sapiens) (P04637 whole entry, looked up): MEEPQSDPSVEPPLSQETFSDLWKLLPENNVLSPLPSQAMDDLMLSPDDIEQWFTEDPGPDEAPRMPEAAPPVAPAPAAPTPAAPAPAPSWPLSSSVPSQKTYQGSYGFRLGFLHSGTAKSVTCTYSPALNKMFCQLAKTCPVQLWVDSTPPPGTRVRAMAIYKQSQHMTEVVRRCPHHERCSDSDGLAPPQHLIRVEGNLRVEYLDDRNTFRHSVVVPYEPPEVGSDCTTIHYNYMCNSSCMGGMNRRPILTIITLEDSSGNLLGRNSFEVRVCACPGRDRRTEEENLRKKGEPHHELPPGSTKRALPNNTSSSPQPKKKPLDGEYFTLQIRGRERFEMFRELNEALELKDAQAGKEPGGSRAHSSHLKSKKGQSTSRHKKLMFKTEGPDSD
Sequence of Peroxisome proliferator-activated receptor gamma (Homo sapiens) (P37231 whole entry, looked up, the tested form may be a part): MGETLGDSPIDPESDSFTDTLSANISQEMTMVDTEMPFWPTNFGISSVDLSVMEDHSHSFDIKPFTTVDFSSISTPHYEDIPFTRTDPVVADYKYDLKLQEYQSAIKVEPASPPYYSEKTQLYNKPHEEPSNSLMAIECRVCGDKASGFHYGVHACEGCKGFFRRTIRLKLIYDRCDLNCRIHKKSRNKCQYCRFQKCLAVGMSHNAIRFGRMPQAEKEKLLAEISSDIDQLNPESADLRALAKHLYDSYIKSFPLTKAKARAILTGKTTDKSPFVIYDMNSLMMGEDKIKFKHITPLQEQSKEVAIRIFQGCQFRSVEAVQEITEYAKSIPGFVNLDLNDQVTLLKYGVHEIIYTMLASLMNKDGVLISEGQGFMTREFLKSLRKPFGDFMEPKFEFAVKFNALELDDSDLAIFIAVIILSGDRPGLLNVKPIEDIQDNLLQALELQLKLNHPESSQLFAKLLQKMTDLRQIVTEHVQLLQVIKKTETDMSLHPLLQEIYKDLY
Sequence of human Retinoic Acid Receptor beta (RARb), RARB (gene 5915) (P10826 whole entry, looked up, the tested form may be a part): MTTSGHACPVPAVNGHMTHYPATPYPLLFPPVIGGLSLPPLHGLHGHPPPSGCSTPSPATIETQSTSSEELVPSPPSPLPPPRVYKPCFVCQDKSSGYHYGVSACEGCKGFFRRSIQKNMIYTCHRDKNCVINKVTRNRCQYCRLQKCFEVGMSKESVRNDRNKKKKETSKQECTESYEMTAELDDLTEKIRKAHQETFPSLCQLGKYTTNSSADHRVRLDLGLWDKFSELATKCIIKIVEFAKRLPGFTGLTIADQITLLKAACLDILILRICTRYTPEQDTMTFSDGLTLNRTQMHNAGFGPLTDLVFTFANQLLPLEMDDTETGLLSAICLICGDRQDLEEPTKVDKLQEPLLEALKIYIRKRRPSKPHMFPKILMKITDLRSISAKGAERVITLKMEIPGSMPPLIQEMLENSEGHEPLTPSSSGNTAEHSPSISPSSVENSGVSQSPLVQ

CCc1cccc(CC)c1
inactive: [1] | [2] | [3] | [4] | [5] | [6] | [7] | [8] | [9] | [10]

C=C1C[C@H]2[C@@H]3C=C(C)C4=CC(=O)CC[C@]4(C)[C@H]3CC[C@]2(C)[C@@]1(OC(C)=O)C(C)=O
active: [1] 88.1 µM | [2] 106 µM | [4] 63 µM | [5] 42.1 µM
inactive: [3] | [6] | [7] | [11]

C=CCOC(=O)c1ccc(C(=O)OCC=C)c(C(=O)OCC=C)c1
active: [5] 36.1 µM | [12] 8.92 µM | [9] 27.7 µM
inactive: [1] | [2] | [3] | [4] | [6] | [13] | [11]

CC(=O)OCc1ccccc1
inactive: [1] | [2] | [3] | [4] | [5] | [6] | [12] | [13] | [14] | [9] | [11]

CCC(C)N (configuration not stated)
inactive: [1] | [2] | [3] | [4] | [5] | [6] | [12] | [13] | [14] | [9]

O=C1CCCN1C1CCCCC1
inactive: [1] | [2] | [3] | [4] | [5] | [6] | [12] | [11]

COC(=O)c1ccc(C(=O)OC)c(C(=O)OC)c1
active: [12] 12.6 µM | [9] 34.5 µM
inactive: [1] | [2] | [3] | [4] | [5] | [6] | [13] | [8] | [11]

CCCCNS(=O)(=O)c1ccccc1
inactive: [1] | [2] | [3] | [4] | [5] | [6] | [7] | [11]

CO[Si](C)(C)OC
active: [3] 158 µM
inactive: [1] | [2] | [4] | [5] | [6] | [7] | [14] | [9] | [11]

Cc1c(O)cccc1O
inactive: [1] | [2] | [3] | [4] | [5] | [6] | [15] | [16] | [17] | [18] | [19] | [9] | [11]

CCCCC1CCC(=O)O1 (configuration not stated)
active: [11] 41.4 µM
inactive: [1] | [2] | [3] | [4] | [5] | [6] | [7] | [14] | [8] | [9] | [10]

O=C1CCCCCCCCCCC1
active: [11] 27.4 µM
inactive: [1] | [2] | [3] | [5] | [6] | [7] | [15] | [16] | [17] | [18] | [12] | [13] | [19] | [9] | [10]

c1ccc2c(c1)[nH]c1ccccc12
active: [19] 9.38 µM | [11] 27.4 µM
inactive: [1] | [2] | [3] | [5] | [6] | [7] | [15] | [16] | [17] | [18] | [13] | [19] | [10]

O=C(OCCc1ccccc1)c1ccccc1
inactive: [1] | [2] | [3] | [5] | [6] | [7] | [12] | [13] | [14] | [10]

O=c1c(O)c(-c2ccc(O)cc2O)oc2cc(O)cc(O)c12
inactive: [1] | [2] | [3] | [5] | [6] | [7] | [12] | [13] | [14] | [8] | [9] | [11]

C=CC(=O)OCCCCCCOC(=O)C=C
inactive: [1] | [2] | [3] | [13]
active: [5] 6.61 µM | [6] 26.2 µM | [7] 174 µM | [15] 3.97 µM | [16] 20 µM | [17] 10.4 µM | [18] 12.4 µM | [20] 29.3 µM | [19] 8.97 µM | [9] 6.09 µM | [11] 26.5 µM

CC1OC(=O)C(C)OC1=O (configuration not stated)
inactive: [1] | [2] | [3] | [5] | [6] | [7] | [12] | [13] | [14] | [9] | [11]

CC(C)(CO)C(O)C(=O)NCCCO (configuration not stated)
inactive: [1] | [2] | [3] | [4] | [5] | [6] | [13] | [9]

CC1=CC=C(C(C)C)CC1
active: [5] 152 µM
inactive: [1] | [2] | [3] | [6] | [7] | [15] | [16] | [17] | [18] | [19] | [11]

CC1=CCC(C(C)C)C=C1 (configuration not stated)
inactive: [1] | [2] | [3] | [6] | [7]
active: [5] 25.3 µM | [11] 7.16 µM
